Bioassay records as filed in PubChem.
This is a sample that favours compounds with a hit; in the whole collection about 19% have one here.
DT40 TDP1 no CPT – qHTS for Inhibitors of human tyrosyl-DNA phosphodiesterase 1 (TDP1): qHTS in cells in absence of CPT; DT40 Tdp1-/- hTDP1 cells, no CPT, ATP luminescence, 48 h; Potency, µM (series often up to 46.2 µM), hits mostly inhibitors; 420,000 tested, 15% active; also: nearly all actives have a fitted effect of over 55% in size
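Readout: luminescence from CellTiter-Glo after 30 min in the dark at RT. Cells: DT40 Tdp1-/- with stable hTDP1, 400/well. Exposure: compounds alone, ≥48 hr, 37 °C.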
HT1080 IDH1KD tx – HT-1080 IDH1 knockdown cell toxicity (counter line); HT-1080 IDH1 knockdown viability, ATP luminescence, 48 h; 360,000 tested, 2% active; AID 686971; Potency, µM (series often up to 46.1 µM), actives largely listed as cytotoxic
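Cytotoxicity counter-line: IDH1KD HT-1080, 48 h, CellTiter-Glo. Curves classed by r2, magnitude and activity.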
TDP1 cell CPT – DT40-hTDP1 cell growth loss with CPT | Potency, µM (highest dose often 46.2 µM), usual class: inhibitors | AID 686979 | 420,000 tested, 12% active | chicken DT40 Tdp1-/-;hTDP1 cells + 20 nM CPT, ATP luminescence, 48 h; also: nearly all actives have a fitted effect of over 55% in size
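Chicken DT40 Tdp1-/- cells complemented with human TDP1, 400 cells/well, exposed to compounds plus 20 nM camptothecin for at least 48 h at 37 C; viability read as ATP content by CellTiter-Glo luminescence.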
IL1B secr inh – inhibitors of inflammasome signaling (IL-1 beta secretion); 360,000 tested, 4.7% active; THP-1 LPS/ATP IL-1B secretion, AlphaLISA, 16 h; stronger effect = lower value; activity change, % at 57.5 µM; in the data active = activity change below about -50%; inconclusive = mostly about -30% to -49%
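THP-1 cells pretreated 1 hr with compounds (up to 57.5 uM final), then stimulated with LPS (250 ng/mL final) plus ATP (1.25 mM final); secreted IL-1B measured by AlphaLISA after 16 hr, decreased signal indicating inhibition.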
HT1080NT lethal – kills 2HG-producing HT-1080-NT fibrosarcoma cells | HT-1080-NT fibrosarcoma viability, CellTiter-Glo ATP luminescence, 48 h | Potency, µM (series often up to 46.1 µM), hits mostly cytotoxic | 360,000 tested, 1.6% active | AID 686970;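 also: NT is the 2HG producing partner of a matched IDH1 knockdown line; nearly all actives have a fitted effect of over 55% in size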
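Fibrosarcoma NT cells, 750 per well in 5% FBS RPMI, were exposed to compound for 48 hours. Viability: CellTiter-Glo luminescence.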
Of the large screens only hits and unclear results are named; the others gave an inactive call. Unless noted, calls follow the shape of the dose curve; as a rule, active = well fitted curve in the direction sought with a large enough effect; inconclusive = small, poorly fitted or top-dose-only effect, or another doubt; inactive = no such curve, though single readings can be large; an effect the other way counts as inactive or inconclusive.

Nc1ccccc1SCC(=O)Nc1nc(-c2ccccc2)cs1	DT40 TDP1 no CPT inconclusive, HT1080 IDH1KD tx inconclusive
c1ccc(Cc2c(-c3ccccc3)nc3c4ccccc4ccn23)cc1	DT40 TDP1 no CPT inconclusive, TDP1 cell CPT inconclusive
CCC(C(=O)OCC(=O)C1(O)CCC2C3CCC4=CC(=O)CCC4(C)C3C(O)CC21C)C(C)C (configuration not stated)	DT40 TDP1 no CPT 16.4µM, TDP1 cell CPT 9.2µM
Cc1ccc(-c2cc(C(=O)N3CCN(C4CCS(=O)(=O)C4)CC3)c3ccccc3n2)cc1 (configuration not stated)	DT40 TDP1 no CPT inconclusive, TDP1 cell CPT 13µM, IL1B secr inh inconclusive
CC(/C=N/NC(=O)Cn1cnc2ccccc21)=C\c1ccccc1	DT40 TDP1 no CPT inconclusive, TDP1 cell CPT 23µM
COc1ccc(-c2noc3c2-c2nc(-c4ccc(C)cc4)sc2CC3)cc1	DT40 TDP1 no CPT inconclusive, TDP1 cell CPT inconclusive
CC(C)(C)C(=O)Oc1cccc(Nc2ncnc3ccccc23)c1	TDP1 cell CPT inconclusive
COc1ccccc1NS(=O)(=O)c1ccc(C(=O)NCc2ccco2)cc1	DT40 TDP1 no CPT inconclusive, TDP1 cell CPT 10µM
Clc1nc2c(-c3ccccc3)nnn2c2ccccc12	DT40 TDP1 no CPT 3.3µM, TDP1 cell CPT 2.6µM, IL1B secr inh -84
O=C1CN(C(=O)c2ccc(Br)o2)C(c2ccccc2)c2cc(Br)ccc2N1 (configuration not stated)	DT40 TDP1 no CPT 21µM, TDP1 cell CPT 16µM, IL1B secr inh inconclusive
CC(C)[C@H](NC(=O)c1ccccc1)C(=O)OCC(=O)N1CC2(C)CC1CC(C)(C)C2 (some centres not stated)	none
CC1CN(C(=O)c2cc3cc(F)ccc3[nH]2)CC(C)O1 (configuration not stated)	none
